Activity calls are given as the source filed them.
Columns and labels:
[1] = binders of probe aFSTL3 on microarray, primary screen, stem cell growth factor project, biochemical, small-molecule microarray, fluorescence 635/667 (AID 1064); settings: higher = more signal;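 also: measures binding of the biotinylated anti-FSTL3 antibody to printed compounds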
[2] = binders from COS7 lysate, DM2A8 probe, primary screen, torsin A project, cell lysate, small-molecule microarray, fluorescence 635/667 (AID 1065); settings: higher = more signal, COS7 lysate expressing mutant human TOR1A
[3] = binders of probe aFGF2 on microarray, primary screen, stem cell growth factor project, biochemical, small-molecule microarray, fluorescence 635/667 (AID 1067); settings: higher = more signal;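 also: measures binding of biotinylated aFGF2 protein to printed compounds on slides; z-score merges feature fluorescence and signal-to-noise across triplicate slides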
[4] = binders of probe aFGF10 on microarray, primary screen, stem cell growth factor project, biochemical, small-molecule microarray, fluorescence 635/667 (AID 1071); settings: higher = more signal;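 also: score merges 667 nm spot intensity and signal to noise from triplicate slides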
[5] = molecular target: Neurogenic locus notch homolog protein 2 (Homo sapiens) (UniProt Q04721); test: Notch2 binders on small-molecule microarrays, primary screen, biochemical, small-molecule microarray, 635 nm fluorescence, stem cell growth factors (AID 1073); settings: Notch2 binding, higher = more signal
[6] = molecular target: Pro-neuregulin-1, membrane-bound isoform (Homo sapiens) (UniProt Q02297); test: NRG1 binders on small-molecule microarrays, primary screen, psychiatric disease protein project, biochemical, small-molecule microarray, fluorescence 635/667 (AID 1075); settings: NRG1 binding, 635 nm fluorescence, higher = more signal;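 also: score combines 667 nm spot fluorescence with signal to noise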
[7] = tested on: Neuregulin-1 EGF-like domain; test: binders of neuregulin-1 EGF-like domain, primary screen, biochemical, small-molecule microarray, 635 nm fluorescence (AID 1081); settings: small-molecule microarray binding, higher = more signal;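 also: binding of the protein to compounds printed on small-molecule microarray slides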
[8] = FRG1 promoter luciferase signal modulators, primary screen, FRG1 inhibition for FSHD, cell-based, C2C12 myotubes, firefly/Renilla luciferase, luminescence (AID 1084); settings: higher = more signal, called active from +8 up or from −8 down
[9] = binders of probe aFST on microarray, primary screen, stem cell growth factor project, biochemical, small-molecule microarray, fluorescence 635/667 (AID 1086); settings: higher = more signal;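 also: score merges 667 nm fluorescence with signal-to-noise of each printed compound spot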
[10] = binders of probe aHhip on microarray, primary screen, stem cell growth factor project, biochemical, small-molecule microarray, fluorescence 635/667 (AID 1087); settings: higher = more signal;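 also: score merges spot fluorescence at 667nm with spot signal to noise ratio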
[11] = tested on: PRMT1 (protein arginine N-methyltransferase 1); test: PRMT1 binders on small-molecule microarrays, primary screen, biochemical, small-molecule microarray, 635 nm fluorescence (AID 1088); settings: small-molecule microarray binding, higher = more signal;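 also: binding of Prmt1 protein to compounds spotted on small-molecule microarray slides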
[12] = yeast growth modulation, basal conditions, primary screen, YJM789 clinical isolate, OD600, 24 h (AID 1089);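 also: growth of clinical yeast isolate S. cerevisiae YJM 789 seeded 1000 cells per well; test concentration not given here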; settings: S. cerevisiae YJM789 growth, higher = more signal, called active from +8 up or from −8 down
[13] = fission yeast growth modulation, primary screen, strain 972, OD600, 24 h, no modulator (AID 1090);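 also: basal condition with compound alone and no growth modifier present; test concentration not given here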; settings: S. pombe 972 growth, higher = more signal, called active from +8 up or from −8 down
[14] = S. cerevisiae growth modulation with rapamycin, primary screen, strain BY4716, OD600, 96 h (AID 1091); settings: higher = more signal, called active from +8 up or from −8 down; also: test concentration not given here
[15] = molecular target: Torsin-1A-interacting protein 2 (Homo sapiens) (UniProt Q8NFQ8); test: LULL1 binders on small-molecule microarray, primary screen, cell lysate, human LULL1 lysate, 635/667 nm fluorescence (AID 1092); settings: hLULL1 lysate binding, 635 nm fluorescence, higher = more signal;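 also: probe is lysate of COS7 cells overexpressing human LULL1; score merges per-feature 667 nm fluorescence with signal-to-noise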
[16] = E. coli growth modulation, two-sided OD650, primary screen, E. coli filamentation project, strain DRC41, 24 h (AID 1093); settings: OD650, 24 h, higher = more signal, called active from +8 up or from −8 down;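 also: MC1000 strain lacking acrAB efflux and sulA so SOS filamentation is blocked; test concentration not given here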
[17] = small-molecule microarray binders of probe aLefty2, primary screen, biochemical, biotinylated probe, 635/667 nm fluorescence (AID 1094); settings: higher = more signal;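 also: score merges spot fluorescence near 667 nm with spot signal-to-noise ratio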
[18] = tested on: Noggin (protein binding on small-molecule microarray); test: Noggin binders on small-molecule microarray, primary screen, biochemical, 635/667 nm fluorescence (AID 1095); settings: 635 nm fluorescence, higher = more signal;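 also: score merges 667 nm feature fluorescence with signal to noise over triplicate slides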
[19] = molecular target: Neurogenic locus notch homolog protein 3 (Homo sapiens) (UniProt Q9UM47); test: NOTCH3 binders on small-molecule microarray, primary screen, biochemical, 635/667 nm fluorescence (AID 1096); settings: NOTCH3 binding, 635 nm fluorescence, higher = more signal
[20] = small-molecule microarray binders of probe aEGFR, primary screen, biochemical, biotinylated probe, 635/667 nm fluorescence (AID 1097); settings: higher = more signal;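 also: probe is a biotinylated anti-EGFR antibody binding compounds printed on slides; score combines fluorescence near 667 nm and signal to noise of each spot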

Sequence of Neurogenic locus notch homolog protein 2 (Homo sapiens) (Q04721 whole entry, looked up, canonical isoform): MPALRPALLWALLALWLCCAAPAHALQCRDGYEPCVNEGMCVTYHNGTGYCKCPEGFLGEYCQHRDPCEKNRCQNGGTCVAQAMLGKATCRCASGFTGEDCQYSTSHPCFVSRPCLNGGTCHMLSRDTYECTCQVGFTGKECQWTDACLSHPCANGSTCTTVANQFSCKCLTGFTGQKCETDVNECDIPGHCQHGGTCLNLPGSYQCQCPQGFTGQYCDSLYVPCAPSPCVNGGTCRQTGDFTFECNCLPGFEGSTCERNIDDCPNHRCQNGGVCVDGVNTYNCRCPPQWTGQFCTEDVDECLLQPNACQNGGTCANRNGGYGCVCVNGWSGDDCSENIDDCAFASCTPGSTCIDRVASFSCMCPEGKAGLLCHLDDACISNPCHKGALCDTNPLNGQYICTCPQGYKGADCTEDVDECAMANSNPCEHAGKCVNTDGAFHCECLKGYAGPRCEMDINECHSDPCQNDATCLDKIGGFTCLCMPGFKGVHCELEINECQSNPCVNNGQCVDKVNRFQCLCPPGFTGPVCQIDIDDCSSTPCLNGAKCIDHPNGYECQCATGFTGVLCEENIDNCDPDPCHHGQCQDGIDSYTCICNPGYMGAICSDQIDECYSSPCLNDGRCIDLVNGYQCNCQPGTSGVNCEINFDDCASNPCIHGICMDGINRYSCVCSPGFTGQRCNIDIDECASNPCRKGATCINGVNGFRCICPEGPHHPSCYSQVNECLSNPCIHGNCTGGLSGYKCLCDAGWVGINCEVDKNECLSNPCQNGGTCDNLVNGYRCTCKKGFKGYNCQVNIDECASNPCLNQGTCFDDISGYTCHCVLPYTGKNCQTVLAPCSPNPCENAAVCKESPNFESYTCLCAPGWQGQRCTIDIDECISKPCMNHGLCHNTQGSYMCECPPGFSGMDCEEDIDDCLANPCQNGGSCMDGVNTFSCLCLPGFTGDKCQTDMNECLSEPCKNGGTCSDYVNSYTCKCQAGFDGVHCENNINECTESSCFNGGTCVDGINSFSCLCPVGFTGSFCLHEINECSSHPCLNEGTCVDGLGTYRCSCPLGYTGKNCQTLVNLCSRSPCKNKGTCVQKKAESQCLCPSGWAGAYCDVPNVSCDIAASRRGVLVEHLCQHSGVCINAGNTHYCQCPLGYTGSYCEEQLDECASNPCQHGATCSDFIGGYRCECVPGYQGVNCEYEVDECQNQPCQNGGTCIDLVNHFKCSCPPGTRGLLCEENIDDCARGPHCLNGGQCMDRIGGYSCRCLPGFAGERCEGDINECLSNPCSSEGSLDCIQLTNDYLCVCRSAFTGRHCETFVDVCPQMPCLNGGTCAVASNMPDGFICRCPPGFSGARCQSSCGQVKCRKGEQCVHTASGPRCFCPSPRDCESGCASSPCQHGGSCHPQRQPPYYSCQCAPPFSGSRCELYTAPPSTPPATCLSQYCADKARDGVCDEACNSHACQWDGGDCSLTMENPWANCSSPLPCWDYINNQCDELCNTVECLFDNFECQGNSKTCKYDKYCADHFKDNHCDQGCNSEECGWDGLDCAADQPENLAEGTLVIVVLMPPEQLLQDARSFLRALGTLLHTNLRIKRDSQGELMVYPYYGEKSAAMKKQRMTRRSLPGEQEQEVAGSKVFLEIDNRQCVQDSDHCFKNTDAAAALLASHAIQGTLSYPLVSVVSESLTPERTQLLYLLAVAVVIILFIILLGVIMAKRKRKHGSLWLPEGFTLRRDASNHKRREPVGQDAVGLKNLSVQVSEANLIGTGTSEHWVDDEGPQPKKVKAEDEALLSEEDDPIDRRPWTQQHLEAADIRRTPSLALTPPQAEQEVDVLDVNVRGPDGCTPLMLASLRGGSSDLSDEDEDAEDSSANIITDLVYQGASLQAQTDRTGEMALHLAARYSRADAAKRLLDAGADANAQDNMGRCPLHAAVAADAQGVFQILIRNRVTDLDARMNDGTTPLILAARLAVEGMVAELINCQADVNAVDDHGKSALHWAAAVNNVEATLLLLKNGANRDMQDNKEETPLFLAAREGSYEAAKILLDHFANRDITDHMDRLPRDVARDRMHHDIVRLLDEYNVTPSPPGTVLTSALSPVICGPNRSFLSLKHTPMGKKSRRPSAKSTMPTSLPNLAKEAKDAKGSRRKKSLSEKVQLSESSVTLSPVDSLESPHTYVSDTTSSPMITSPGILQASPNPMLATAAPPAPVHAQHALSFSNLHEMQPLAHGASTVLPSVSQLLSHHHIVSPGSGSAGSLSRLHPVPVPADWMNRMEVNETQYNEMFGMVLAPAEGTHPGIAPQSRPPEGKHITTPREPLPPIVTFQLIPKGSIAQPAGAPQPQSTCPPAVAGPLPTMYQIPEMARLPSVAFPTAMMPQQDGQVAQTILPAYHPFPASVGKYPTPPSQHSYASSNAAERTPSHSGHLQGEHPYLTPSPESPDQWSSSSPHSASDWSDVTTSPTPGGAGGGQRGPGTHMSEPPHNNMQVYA
Sequence of Torsin-1A-interacting protein 2 (Homo sapiens) (Q8NFQ8 whole entry, looked up): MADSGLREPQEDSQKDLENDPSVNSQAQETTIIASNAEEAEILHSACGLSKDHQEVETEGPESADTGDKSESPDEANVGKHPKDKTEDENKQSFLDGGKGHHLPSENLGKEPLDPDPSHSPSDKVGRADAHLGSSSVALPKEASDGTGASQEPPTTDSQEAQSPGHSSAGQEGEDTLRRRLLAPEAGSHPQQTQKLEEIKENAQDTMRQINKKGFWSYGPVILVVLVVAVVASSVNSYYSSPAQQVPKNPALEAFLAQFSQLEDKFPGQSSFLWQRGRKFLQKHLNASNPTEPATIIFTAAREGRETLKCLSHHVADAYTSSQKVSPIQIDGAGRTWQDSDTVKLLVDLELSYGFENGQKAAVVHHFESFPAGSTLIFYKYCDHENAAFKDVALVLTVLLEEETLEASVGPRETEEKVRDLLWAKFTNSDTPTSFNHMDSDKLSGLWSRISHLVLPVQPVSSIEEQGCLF
Sequence of Pro-neuregulin-1, membrane-bound isoform (Homo sapiens) (Q02297 whole entry, looked up, the tested form may be a part, canonical isoform): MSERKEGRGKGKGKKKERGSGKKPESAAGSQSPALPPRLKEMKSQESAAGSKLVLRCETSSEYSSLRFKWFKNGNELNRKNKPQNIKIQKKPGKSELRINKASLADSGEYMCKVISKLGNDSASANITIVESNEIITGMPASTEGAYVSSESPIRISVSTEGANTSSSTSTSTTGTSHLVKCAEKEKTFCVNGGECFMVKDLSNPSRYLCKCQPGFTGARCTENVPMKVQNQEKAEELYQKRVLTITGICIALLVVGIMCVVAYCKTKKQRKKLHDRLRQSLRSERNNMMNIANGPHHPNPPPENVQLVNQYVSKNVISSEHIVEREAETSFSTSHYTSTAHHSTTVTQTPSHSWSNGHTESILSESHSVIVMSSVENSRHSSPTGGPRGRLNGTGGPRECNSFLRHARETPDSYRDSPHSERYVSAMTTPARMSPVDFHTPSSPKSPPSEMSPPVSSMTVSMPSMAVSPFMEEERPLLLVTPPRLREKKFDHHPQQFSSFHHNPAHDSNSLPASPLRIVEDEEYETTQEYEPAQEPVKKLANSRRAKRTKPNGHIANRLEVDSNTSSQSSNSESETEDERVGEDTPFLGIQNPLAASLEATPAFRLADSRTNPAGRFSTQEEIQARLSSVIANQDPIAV

Row | SMILES | composite z-score [1] | composite z-score [2] | composite z-score [3] | composite z-score [4] | composite z-score [5] | composite z-score [6] | composite z-score [7] | z-score [8] | composite z-score [9] | composite z-score [10] | composite z-score [11] | z-score [12] | z-score [13] | z-score [14] | composite z-score [15] | z-score [16] | composite z-score [17] | composite z-score [18] | composite z-score [19] | composite z-score [20]
1 | CCOC(=O)CCN1C(=O)[C@H]2[C@H]3[C@H](O)[C@H](O)CC(=NOCc4ccccc4)[C@H]3CC[C@H]2C1=O | 1.08 | -0.164 | -0.121 | 0.11 | 0.206 | -0.188 | -0.368 | -0.0531 (inactive) | 0.494 | -0.236 | -0.112 | 0.819 (inactive) | 1.04 (inactive) | 0.492 (inactive) | 0.374 | 1.08 (inactive) | 0.58 | -0.316 | -0.665 | 0.276
2 | CCOC(=O)[C@H](CC(C)C)NC(=O)CCC1CC(OC(=O)NCCc2ccc(F)cc2)CC2(CCCC(COC(=O)NCCc3ccc(Cl)cc3)O2)O1 (stereo not given in full) | -0.543 | 1 | -0.0267 | 0.491 | 0.74 | 0.0742 | 1.06 | 1.57 (inactive) | 0.197 | 0.208 | 1.26 | -0.623 (inactive) | 0.485 (inactive) | -0.518 (inactive) | 1.97 | -0.296 (inactive) | -0.0021 | 0.948 | 0.773 | -0.123
3 | COc1cccc([C@H]2Oc3ccc(OC)cc3C(=NOC[C@@H](O)COCc3ccco3)[C@@H]2O)c1 | -0.434 | 0.0488 | -0.158 | -1.12 | -1.29 | -0.984 | -1.7 | -0.765 (inactive) | -0.625 | -0.388 | -1.03 | -2.24 (inactive) | -1.36 (inactive) | -1.22 (inactive) | -1.32 | 0.32 (inactive) | -0.103 | -0.149 | -1.88 | -0.274
4 | CO[C@@H]1C=CCC(=O)N2CCC[C@H]2C(=O)OC[C@@H](C)C(=O)OC[C@H]1C | -0.605 | 1.7 | -0.159 | 0.492 | 0.156 | -0.582 | 0.477 | -1.15 (inactive) | 0.274 | 0.238 | 0.865 | -0.0313 (inactive) | -1.32 (inactive) | -0.918 (inactive) | -0.334 | 0.872 (inactive) | -0.143 | 1.56 | -0.0741 | -0.0444
5 | CO[C@H]1COC(=O)CCC[C@@H](C)[C@H](OC)COC(=O)[C@@H](C)NC(=O)CC=C[C@@H]1C | -0.467 | 2.11 | -0.235 | -0.0534 | -0.314 | -0.523 | -0.723 | 0.947 (inactive) | 0.0835 | -0.0994 | 1.4 | -0.994 (inactive) | -1.11 (inactive) | 0.0722 (inactive) | -1.7 | -0.597 (inactive) | -0.145 | 1.27 | 0.571 | 0.0115
6 | COC(=O)CC=C[C@@H](C)[C@@H](C=NOCC[C@@H]1C=C[C@H](OC(C)=O)[C@@H](COC(C)=O)O1)OC | -0.413 | 0.174 | 0.0144 | 0.502 | 0.193 | -0.0568 | 0.813 | 0.799 (inactive) | 0.0492 | 0.0053 | 1.08 | 0.355 (inactive) | -0.295 (inactive) | 0.474 (inactive) | 0.431 | -0.152 (inactive) | -0.0321 | 0.405 | 0.308 | 0.0754
7 | CO[C@H]1COC(=O)CC=C[C@@H](C)[C@H](OC)COC(=O)CCC[C@@H]1C | -0.344 | 1.58 | -0.187 | 0.238 | -0.438 | -0.35 | -0.137 | 0.444 (inactive) | -0.126 | 0.176 | 0.76 | -1.47 (inactive) | -0.441 (inactive) | -1.37 (inactive) | -0.552 | -0.351 (inactive) | -0.17 | 0.978 | 0.288 | -0.163
8 | COC(=O)CC=C[C@@H](C)[C@@H](C=NO[C@@H]1O[C@H](COC(C)=O)[C@@H](OC(C)=O)[C@H](OC(C)=O)[C@H]1OC(C)=O)NS(=O)(=O)c1ccc(C)cc1 | -0.486 | 0.969 | -0.158 | 0.367 | 1.11 | -0.993 | -1.37 | -0.443 (inactive) | 0.068 | -0.0645 | 1.41 | 0.0457 (inactive) | -0.23 (inactive) | -0.615 (inactive) | -0.147 | -1.32 (inactive) | -0.134 | 0.521 | 0.545 | -0.152
9 | CC(C)=CCCC(C)=CCON=C1C[C@@H](O)[C@@H](O)[C@@H]2[C@@H]3C(=O)N(C(C)(C)C)C(=O)[C@@H]3CC[C@@H]12 | 0.0454 | 0.113 | -0.0473 | 0.257 | 0.0729 | -0.0925 | 0.184 | -0.519 (inactive) | 0.13 | -0.191 | -0.305 | 0.286 (inactive) | 0.451 (inactive) | 0.361 (inactive) | 0.197 | -0.636 (inactive) | -0.0615 | 0.386 | 0.605 | -0.0594
10 | CC(C)=CCCC(C)=CCON=C1C[C@@H](O)[C@@H](O)[C@@H]2[C@@H]3C(=O)N(c4ccc(F)cc4F)C(=O)[C@@H]3CC[C@@H]12 | -0.245 | 0.87 | -0.116 | 0.546 | -0.205 | 0.895 | 0.314 | 0.656 (inactive) | 0.356 | 0.0505 | 1.11 | 0.918 (inactive) | -2.43 (inactive) | -0.496 (inactive) | -0.0426 | 1.34 (inactive) | 0.0054 | 0.888 | 0.678 | -0.0381
